The source of these data is PubChem BioAssay (NCI).

The panel holds about 83,000 compounds, 20% with a hit somewhere; the sample as a whole holds those more often.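 48-hour exposure, single concentration, 96-well plates; percent growth endpoint where 0 means no net growth. Active: below 10.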 Unmarked numbers belong to inactive results. Active and inactive are the calls of the source.

Test systems include SK-MEL-2 melanoma; EKVX NSCLC; SN12C renal; UO-31 renal; TK-10 renal; ACHN renal; CAKI-1 renal; CCRF-CEM leukemia; MOLT-4 leukemia; A498 renal.
Holding throughout (assay): NCI-60 one-dose screen, 48 h (100 = growth as untreated, 0 = no growth, -100 = all killed)
Conditions in all cases: 10 µM unless noted

As for `COc1cc(-c2nc3occn3c2-c2ccnc(NCCCNS(=O)(=O)c3ccccc3)n2)ccc1F`, the growth with SK-MEL-2 melanoma was 34.2%; in the experiment with EKVX NSCLC, 44.7%; with SN12C renal, 44%; in the experiment on UO-31 renal, 11.5%; in the experiment with TK-10 renal, 49.5%; with ACHN renal, 37.3%. In addition, the growth is 29.7% in the experiment on CAKI-1 renal, 17.3% with CCRF-CEM leukemia and 11% in the experiment with MOLT-4 leukemia.

With `N#Cc1c(N2CCOCC2)nc(=S)[nH]c1-c1ccccc1`, the growth is 41.8% in the experiment with SK-MEL-2 melanoma; 56.8% with EKVX NSCLC; 73.7% in the experiment on SN12C renal; 76.9% in the experiment on UO-31 renal; 57.6% in the experiment on TK-10 renal; 73.9% in the experiment with ACHN renal. For the same compound, the growth in the experiment with CAKI-1 renal is 61.4%; with CCRF-CEM leukemia, 62.3%; in the experiment with MOLT-4 leukemia it was 73.6%.

Take `COc1cc(/C=C2\C(=O)N(c3c(Cl)cccc3Cl)c3ccccc32)cc(OC)c1OCCCCCCn1c2ccccc2c(=O)c2ccccc21`: the growth is 96.2% with SK-MEL-2 melanoma; 111% in the experiment with EKVX NSCLC; 96.8% with SN12C renal; 74.3% in the experiment with UO-31 renal; 112% in the experiment with TK-10 renal; 91.9% with ACHN renal. For the same compound, the growth in the experiment on CAKI-1 renal is 82.9%; with CCRF-CEM leukemia, 104%; in the experiment with MOLT-4 leukemia, 90%.

Take `CCOC(=O)c1c2c(n3c1NCC3)-c1ccccc1C2=O`: the growth is 79.3% in the experiment with SK-MEL-2 melanoma; 95.8% in the experiment on EKVX NSCLC; 98.3% in the experiment with SN12C renal; 39.8% in the experiment with UO-31 renal; 96.4% in the experiment with TK-10 renal; 97.3% in the experiment on ACHN renal. The growth with CAKI-1 renal is 89.9%; in the experiment on CCRF-CEM leukemia it was 85%; in the experiment on MOLT-4 leukemia it was 87.8%.

In the case of `Cc1cc2nc(-c3c(-c4ccc(F)cc4)nc4sccn34)[nH]c2cc1C`, the growth in the experiment on SK-MEL-2 melanoma was 100%; with EKVX NSCLC it was 103%; with SN12C renal, 98.6%; with UO-31 renal, 78.6%; in the experiment with TK-10 renal, 86%; in the experiment with ACHN renal, 93.6%. For the same compound, the growth in the experiment with CAKI-1 renal was 89.9%; in the experiment with CCRF-CEM leukemia it was 90.1%; with MOLT-4 leukemia, 83.4%.

For the compound `COc1ccc2nc3ccccc3c(NCc3ccc(F)cc3)c2c1`, the growth was 35% in the experiment with SK-MEL-2 melanoma; 22.4% in the experiment with EKVX NSCLC; 17% with SN12C renal; -8.18% (active) in the experiment with UO-31 renal; 37.8% in the experiment on TK-10 renal; 5.65% (active) in the experiment on ACHN renal. For the same compound, the results for the growth in the experiment on CAKI-1 renal, in the experiment on CCRF-CEM leukemia and in the experiment on MOLT-4 leukemia were 7.16% (active), 18.4% and 0.544% (active), respectively.

Regarding `COc1ccc2nc3ccccc3c(NCc3ccccc3)c2c1`, the growth is 47.9% in the experiment on SK-MEL-2 melanoma; 26.9% in the experiment on EKVX NSCLC; 22.4% in the experiment with SN12C renal; 13.8% with UO-31 renal; 38.7% in the experiment on TK-10 renal; 12.8% in the experiment with ACHN renal. For the same compound, the growth with CAKI-1 renal was 25.8%; with CCRF-CEM leukemia, 33.4%; in the experiment on MOLT-4 leukemia, 8.01% (active).

Take `CCCCCSB(SCCCCC)c1ccccc1`: the growth with SK-MEL-2 melanoma is 102%; in the experiment on EKVX NSCLC it was 106%; with SN12C renal it was 106%; in the experiment on UO-31 renal, 81.3%; in the experiment on TK-10 renal, 101%; in the experiment on ACHN renal it was 105%. In addition, the figures for the growth in the experiment on CAKI-1 renal, in the experiment with CCRF-CEM leukemia and in the experiment with MOLT-4 leukemia were 96%, 97.4% and 96.4%, respectively.

With `COc1ccccc1NC(=O)c1ccc(/C=C/C(=O)c2nccn2C)cc1`, the growth is -27.4% (active) with SK-MEL-2 melanoma; -12.2% (active) in the experiment on EKVX NSCLC; -80.4% (active) with SN12C renal; -94.5% (active) in the experiment with UO-31 renal; -45.6% (active) in the experiment on TK-10 renal; -100% (active) in the experiment on ACHN renal. Further, the growth is -38.7% (active) with CAKI-1 renal, -11.6% (active) in the experiment on CCRF-CEM leukemia and 0.601% (active) with MOLT-4 leukemia.

Turning to `CCOC(=O)C/C(=N\Nc1cc(=O)[nH]c2ccc(Cl)cc12)C(=O)OCC`, the growth in the experiment on SK-MEL-2 melanoma is 116%; in the experiment with EKVX NSCLC, 105%; in the experiment on SN12C renal, 94.9%; in the experiment with UO-31 renal, 83.7%; in the experiment with TK-10 renal it was 104%; in the experiment on ACHN renal, 99.3%. In addition, the growth is 92.4% in the experiment on CAKI-1 renal, -51.5% (active) in the experiment on CCRF-CEM leukemia and -0.305% (active) in the experiment with MOLT-4 leukemia.

`COc1ccc(NC(=O)c2sc3nc4c(cc3c2N)CCCC4)cc1`: the growth with SK-MEL-2 melanoma was 34.9%; with EKVX NSCLC, 44.3%; with SN12C renal it was 60.8%; in the experiment with UO-31 renal it was 48%; with TK-10 renal, 38.8%; with ACHN renal, 49.3%. Also, the growth in the experiment with CAKI-1 renal is 38.5%; in the experiment on CCRF-CEM leukemia it was 9.46% (active); in the experiment on MOLT-4 leukemia, 21.5%.

For `CCOC(=O)CSc1nc2sc3c(c2c(=O)n1-c1ccc([N+](=O)[O-])cc1)CCCCC3`, the growth was 90.9% with SK-MEL-2 melanoma; 82.8% in the experiment with EKVX NSCLC; 84.3% with SN12C renal; 71.4% in the experiment on UO-31 renal; 84.7% in the experiment on TK-10 renal; 52.8% in the experiment on ACHN renal. In addition, the growth in the experiment with CAKI-1 renal is 51.2%; in the experiment with A498 renal, 85.3%; in the experiment on CCRF-CEM leukemia it was 89%; in the experiment on MOLT-4 leukemia, 97%.

Consider `COc1ccc(Nc2ncccc2NC(=O)c2cn(Cc3cccc(Oc4ccccc4)c3)nn2)cc1OC`, for which the growth was 95.1% with SK-MEL-2 melanoma; 68% with EKVX NSCLC; 81.1% in the experiment on SN12C renal; 54.4% in the experiment on UO-31 renal; 96.5% with TK-10 renal; 93.9% in the experiment with ACHN renal. Moreover, the figures for the growth in the experiment with CAKI-1 renal, in the experiment on CCRF-CEM leukemia and with MOLT-4 leukemia were 82%, 74.7% and 48.1%, respectively.

Turning to `COc1ccc(-c2cn(-c3ccc(Cl)cc3)c(SCC(=O)c3ccc([N+](=O)[O-])cc3)n2)cc1`, the growth was 73.6% in the experiment on SK-MEL-2 melanoma; 95% in the experiment with EKVX NSCLC; 78.3% in the experiment with SN12C renal; 82.5% in the experiment with UO-31 renal; 55.9% with TK-10 renal; 81.5% in the experiment with ACHN renal. Moreover, the growth is 76.1% in the experiment on CAKI-1 renal and 93.8% with CCRF-CEM leukemia.

As for `COc1ccc(C/C(C)=C(/c2ccc(OCCN3CCCCCC3)cc2)c2ccc(OC(=O)NCc3ccccc3)cc2)cc1`, the growth was 94.9% in the experiment on SK-MEL-2 melanoma; 87.6% in the experiment with EKVX NSCLC; 71.3% with SN12C renal; 62.7% in the experiment with UO-31 renal; 87.8% in the experiment on TK-10 renal; 101% in the experiment with ACHN renal. The growth with CAKI-1 renal is 92.8%; in the experiment with CCRF-CEM leukemia, 58%; in the experiment on MOLT-4 leukemia, 41.2%.
